Screens as filed in PubChem.
Only some compounds are listed: those with a hit (about 1.9% of all), similar ones and a draw of the others.
a7 integrin act = qHTS for Activators of Integrin-Mediated Alleviation for Muscular Dystrophy; alpha7betagal myoblasts, beta-gal FDG fluorescence, 48 h; Potency, µM (top dose mostly 38.3 µM), most hits filed as activators; 350,000 tested, 0.064% active; AID 624291, 2012; further: nearly all actives have a fitted effect of over 60% in size
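Alpha7betagal+/- myoblasts (passage 13) were plated 16-24 hr, then exposed to compounds (1:260 dilution of DMSO stock) for 48 hours at 37C. After MPER lysis, β-galactosidase reporter activity was read as FDG fluorescence (ex 480/em 540) after 30 minutes.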
ClpP mod = qHTS Assay for Activators of ClpP; ATP-dependent Clp protease proteolytic subunit (Bacillus subtilis (strain 168)), P80244; purified B. subtilis ClpP, FRET peptide cleavage, 20 min; Potency, µM (highest dose often 57.5 µM); 340,000 tested, 1.9% active; AID 651965, 2013; active means well fitted falling curve with a large enough effect; inconclusive means small, poorly fitted or top-dose-only effect; inactive means no such curve, though single readings can be large or run the other way; further: the source files actives as falling curves though it sought activators and does not explain the sign; nearly all actives have a fitted effect of over 65% in size
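ClpP 10 microg/mL final, pH 8 Tris/KCl buffer with BSA, glycerol, Tween-20; compound pinned in; FRET-FV substrate; RT 20 min; Ex320/Em430; ΔFRET vs ADEP 5.8 microM, DMSO, no enzyme.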
IL2 activator = qHTS of IL-2 Activators. IL-2 activation reporter assay, cell-based qHTS; stimulated with anti-CD3/CD4/CD28 beads; in transgenic mouse T cells. activation, % (series mostly up to about 46 µM). 360,000 tested, 0.065% active. AID 652025, 2013; in the data active means activation above about 50%; inconclusive means mostly about 30% to 49%
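Unstimulated transgenic mouse T cells; 60-min compound exposure; bead-based TCR/CD4/CD28 stimulation; 18 h culture, 37 degrees C; dual fluorescence (EGFP, DsRed) plate cytometry.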
Pin1 inhibitor = qHTS Assay to Find Inhibitors of Pin1; Pin1 FP peptide displacement, HiFluor488, 10 min; AID 504891, 2011; 390,000 tested, 0.009% active; Potency, µM (highest dose often 115 µM), hits mostly inhibitors; active means well fitted inhibition curve with a large enough effect in the polarisation, with a control signal flat, not every such curve was filed as active; inconclusive means small, poorly fitted or top-dose-only effect, or effect the other way, or a change in a side signal; inactive means no such curve, though single readings can be large or run the other way; the % refers to the polarisation
Target sequence (Q13526 whole entry, looked up): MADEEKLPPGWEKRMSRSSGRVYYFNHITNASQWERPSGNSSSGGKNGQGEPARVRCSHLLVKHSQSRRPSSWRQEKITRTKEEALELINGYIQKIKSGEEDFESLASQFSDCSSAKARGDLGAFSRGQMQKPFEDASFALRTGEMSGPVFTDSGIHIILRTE
USP2a inh = qHTS Assay for Inhibitors of Ubiquitin-specific Protease USP2a Using CHOP2 as the Reporter. Ubiquitin carboxyl-terminal hydrolase 2 (Homo sapiens), O75604. USP2 core, Ub-CHOP2 coupled fluorogenic reporter, 485/531. Potency, µM (doses to about 38.3 µM), actives largely listed as inhibitors. 330,000 tested, 0.01% active. AID 463254, 2010
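Deubiquitinase activity read as fluorescence (485/531 nm) after Ub-CHOP2 cleavage activates the enterokinase reporter on its substrate; USP2 core 10nM, Ub-CHOP2 and substrate 25nM each, 30min compound preincubation then 60min RT; data normalized to NEM, curves fitted.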
PKM2 activator = qHTS Assay for Activators of Human Muscle isoform 2 Pyruvate Kinase | purified PKM2, Kinase-Glo ATP luminescence, activation; response scale: 0% is enzyme alone, no compound | 260,000 tested, 0.34% active | AID 1631, 2009 | Potency, µM (highest dose often 57.5 µM), actives largely listed as activators | Pyruvate kinase PKM (Homo sapiens), P14618; further: nearly all actives have a fitted effect of over 55% in size
Target sequence (P14618 whole entry, looked up, canonical isoform): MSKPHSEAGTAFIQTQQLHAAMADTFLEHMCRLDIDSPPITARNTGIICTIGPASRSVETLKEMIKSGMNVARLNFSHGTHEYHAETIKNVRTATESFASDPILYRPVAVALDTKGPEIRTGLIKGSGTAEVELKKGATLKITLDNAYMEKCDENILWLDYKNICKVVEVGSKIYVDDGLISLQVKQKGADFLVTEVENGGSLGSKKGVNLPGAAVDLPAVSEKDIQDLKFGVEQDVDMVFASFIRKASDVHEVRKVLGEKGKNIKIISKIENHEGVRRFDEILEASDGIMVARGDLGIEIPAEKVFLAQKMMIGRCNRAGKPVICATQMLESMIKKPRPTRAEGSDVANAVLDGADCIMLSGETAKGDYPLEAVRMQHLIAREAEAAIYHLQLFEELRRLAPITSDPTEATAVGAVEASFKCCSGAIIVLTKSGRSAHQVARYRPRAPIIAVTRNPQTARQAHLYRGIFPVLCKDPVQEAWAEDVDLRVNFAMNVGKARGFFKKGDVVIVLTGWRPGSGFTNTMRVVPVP
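Purified hPK-M2 (>95%) run at intermediate activity with 0.1 mM ADP and 0.5 mM PEP in 50 mM imidazole pH 7.2, KCl, MgCl2; 1 h room temperature. ATP formed read by Kinase-Glo luminescence; normalized to uninhibited and no-enzyme controls.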
Of the large screens only hits and unclear results are named; the others gave an inactive call; ! = not active in a repeat. Unless noted, the call rests on the fitted dose curve; in most records, active means well fitted curve in the direction sought with a large enough effect; inconclusive means small, poorly fitted or top-dose-only effect, or another doubt; inactive means no such curve, though single readings can be large; an effect the other way counts as inactive or inconclusive.

CC(=O)Nc1ccc(S(=O)(=O)NCCC(=O)OC(C)C(=O)c2ccc(C)cc2)cc1 (stereo not given)	none
C=CCn1cc(-c2ccc(Cl)cc2)cc(C#N)c1=O	ClpP mod 32µM
O=C(O)CCCNC(=O)CCn1nnc2ccccc2c1=O	a7 integrin act 11µM
O=C(NC1CCS(=O)(=O)C1)c1ccc(-c2ccc(Br)cc2)o1 (stereo not given)	ClpP mod 16µM
COc1cc(-c2ccc3ncnc(NCc4nc(C)cs4)c3c2)cc(OC)c1OC	none (no result: a7 integrin act, ClpP mod, IL2 activator, USP2a inh, PKM2 activator)
COCCN(C(=O)/C=C/c1ccccc1)c1c(N)n(Cc2ccccc2)c(=O)[nH]c1=O	none
CN(C)c1ccc(C(=C2c3ccccc3-c3ccccc32)c2ccc(N(C)C)cc2)cc1	none (no result: a7 integrin act, IL2 activator, Pin1 inhibitor, USP2a inh, PKM2 activator)
COc1ccc(-c2nc(SCC(=O)NCc3ccco3)c(-c3ccccc3)[nH]2)cc1OC	ClpP mod inconclusive
Cn1nnc2c(NCc3ccco3)nccc21	ClpP mod 16µM
COc1cccc(C(=O)Nc2ccc(-c3nnc(-c4ccco4)o3)cc2)c1	none
CSc1ccc(C2NN=C(c3ccccc3)S2)cc1 (stereo not given)	none (no result: ClpP mod, USP2a inh, PKM2 activator)
Cc1ccc(-c2[nH]ncc2CNC(C)c2ccccc2)cc1 (stereo not given)	none (no result: a7 integrin act, IL2 activator, USP2a inh, PKM2 activator)
CN1C(=CC=C2C=C(I)C(=O)C(I)=C2)C(C)(C)c2ccccc21	none (no result: ClpP mod)
O=C(CSCc1ccccc1Cl)Nc1c[nH]c(=O)[nH]c1=O	ClpP mod 28µM
O=C(CSc1nc(-c2ccccc2)c(-c2ccccc2)o1)N1CCOCC1	ClpP mod 32µM
Oc1ccc(CN2CCCCC2)nc1-c1ccccc1	ClpP mod 35µM
CC(C)(C)C(=O)/C=c1\s/c(=C\c2ccc(-c3ccc([N+](=O)[O-])cc3)o2)c(=O)n1CC(=O)NC(N)=O	IL2 activator 164, Pin1 inhibitor inconclusive, USP2a inh inconclusive (no result: ClpP mod)
Clc1ccc2oc(-c3cccnc3)nc2c1	ClpP mod 25µM
COCCN(C(=O)COC(=O)Cc1coc2cc3c(cc12)CCC3)c1c(N)n(Cc2ccccc2)c(=O)[nH]c1=O	ClpP mod 18µM (no result: PKM2 activator)
Cc1ccc(Cl)cc1N1CCN(C(=O)c2cnc(N3CCOCC3)c3ccccc23)CC1	ClpP mod 31.6µM, Pin1 inhibitor inconclusive (no result: a7 integrin act, IL2 activator, USP2a inh, PKM2 activator)
CC12CCC=CC1C(c1ccc(F)c(/C=C/c3ccccc3)c1)N(Cc1ccccc1)C2=O (stereo not given)	none (no result: a7 integrin act, ClpP mod, IL2 activator, USP2a inh, PKM2 activator)
CCOC(=O)c1c(NC(=O)CC2Nc3ccccc3NC2=O)sc(C)c1C (stereo not given)	IL2 activator 158, Pin1 inhibitor inconclusive
CCn1c(SCC(=O)N2CCC(C)CC2)nnc1-c1ccc(S(=O)(=O)N2CCN(C)CC2)cc1	ClpP mod 32µM
CCC(=O)N1CCN(c2nc(-c3ccccc3)c3c(c2C#N)CCCC3)CC1	ClpP mod 32µM
CC(C)(C)c1csc(NC(=O)c2ccccc2O)n1	a7 integrin act inconclusive
CCN(C(=O)COc1ccc2ccc(=O)oc2c1)C1CCCCC1	ClpP mod 25µM (no result: PKM2 activator)
CCn1nnnc1Sc1nc(C)nc2scc(-c3ccccc3)c12	none (no result: a7 integrin act, IL2 activator, Pin1 inhibitor, USP2a inh, PKM2 activator)
CCc1c(C)nc2cc(-c3ccc(OC)cc3)[nH]n2c1=O	ClpP mod 32µM
Cc1ccc(S(=O)(=O)NNC(=S)Nc2ccccc2)cc1	none
COCCCNC(=O)CSc1nc(-c2ccccc2)[nH]c1-c1ccc(C)cc1	ClpP mod 25.1µM (no result: a7 integrin act, IL2 activator, USP2a inh, PKM2 activator)
OC(CN1CCNCC1)Cn1c2ccc(Br)cc2c2cc(Br)ccc21 (stereo not given)	none (no result: a7 integrin act, ClpP mod, IL2 activator, Pin1 inhibitor, USP2a inh)
COc1ccccc1N1CC(O)=C(c2nc3ccccc3c(=O)[nH]2)C1=N	ClpP mod 32µM
Cc1csc(CNc2ncnc3cc(-c4ccc5c(c4)OCO5)ccc23)n1	none (no result: a7 integrin act, ClpP mod, IL2 activator, USP2a inh, PKM2 activator)
CN(C)c1ccc(/C=N/NC(=O)c2ccccn2)cc1	none
CCOc1ccc(NC(=O)CCCN2C(=S)NC(C)(C)CC2C)cc1 (stereo not given)	ClpP mod 28µM
Cc1csc(NC(=O)c2ccccc2O)n1	ClpP mod 28µM
Clc1ccc2oc(-c3ccccc3)nc2c1	none
O=C(COc1ccccc1C(=O)Nc1ccccc1F)Nc1ccc(Br)cc1	none (no result: a7 integrin act, IL2 activator, Pin1 inhibitor, USP2a inh, PKM2 activator)
Cc1ccc(NS(=O)(=O)c2ccc3c(c2)c(=O)n(C)c(=O)n3C)cc1F	PKM2 activator 4.5µM
Cc1ccc(N2CCN(C(=O)c3ccccc3Br)CC2)c(C)c1	none
O=C(COc1ccc2ccccc2c1)NNC(=O)c1cccs1	none
CCNc1nc(N2CCCN(C)CC2)nc2cc(OC)c(OC)cc12	none (no result: a7 integrin act, IL2 activator, Pin1 inhibitor, USP2a inh, PKM2 activator)
Nc1nc2c3ccccc3nc(C3CC3)n2n1	ClpP mod 22µM
CCOc1cc(S(=O)(=O)NC2CC2)c(OCC)cc1-n1cnnn1	ClpP mod 32µM
CCOc1cc(S(=O)(=O)NCCc2ccc(OC)c(OC)c2)c(OCC)cc1-n1cnnn1	none
CN1CCCCc2c1nc1ccccc1c2N (tested in a mixture with another compound)	Pin1 inhibitor inconclusive
CC1(CCc2ccc3c(c2)OCO3)NC(=O)c2ccccc2N1 (stereo not given)	ClpP mod 28µM, Pin1 inhibitor inconclusive
CO/N=C(\Cn1ncc(N2CCCC2)c(Cl)c1=O)c1ccc(Cl)cc1	PKM2 activator 14µM
Cc1ccc2nc(-c3cccnc3)oc2c1	ClpP mod 1.4µM!
O=C1c2ccccc2NC2CCCCCN12 (stereo not given)	ClpP mod 12.6µM
CC(=O)CCc1oc2ccc(NC(C)=O)cc2c1-c1ccc(C)o1	PKM2 activator 10µM
C=CC(=O)N1C/C(=C/c2ccc(Cl)cc2)C(=O)/C(=C\c2ccc(Cl)cc2)C1	none (no result: USP2a inh, PKM2 activator)
C[C@@H]1[C@H](c2ccccc2)OCCS(=O)(=O)N1Cc1cccc(C(F)(F)F)c1	none (no result: a7 integrin act, IL2 activator, Pin1 inhibitor, USP2a inh, PKM2 activator)
Oc1ccc(-c2ccccc2)cc1CN1CCCCCC1	none (no result: ClpP mod, PKM2 activator)
